# Screen size: about 48,000 compounds; about 13,000 (27%) showed an effect of 50% or more. Some of the results follow.
# Test system: Wolbachia pipientis
# Assay: Anti-Wolbachia Cell-Based Screen
# Format: functional
# Design: scale not given: in the data most compounds retested in dose-response had high values
# Conditions: 5 µM
row,SMILES,Percent Effect [%]
1,CC(C)[C@@H]1CN(C(=O)NCc2ccco2)C[C@H]1NS(=O)(=O)N(C)C,8.904
2,Cc1nn2c(-c3cnn(C)c3)nnc2s1,91.48
3,COc1cccc([C@@]2(O)CC[C@@H]3CN(C(=O)c4cn(C)nc4C)C[C@@H]32)c1,91.14
4,Cc1ccc(C)c2c(O)cc(CNCCNC(=O)C(C)C)nc12,-21.09
5,CC1CCCN(S(=O)(=O)NCc2ccccc2Cn2cncn2)C1 (centres undefined),105.5
6,Cn1ccnc1CNC[C@H]1Cn2cc(-c3ccccc3)nc2CO1,-17.11
7,CC(C)(C)OC(=O)N[C@H]1CCN(C(=O)c2cc(Cl)c[nH]2)C1,-15.92
8,CN1CCN(c2nc(-c3cnn(C)c3)cs2)CC1,4.898
9,COCCN1CC[C@@H]2O[C@@H](COCC(=O)N3CCCC3)CC[C@@H]21.O=C(O)C(F)(F)F,-7.716
10,Cc1ccc(C(=O)NCc2ccnc(N3CCN(C)CC3)c2)cn1,-19.75
11,Cc1cnc2c(C(=O)N(C)Cc3cc(C4CC4)[nH]n3)cnn2c1,88.43
12,COc1ccc(F)c(F)c1C(=O)N1C[C@@H](CN(C)CCO)[C@@H](CO)C1,-3.681
13,O=c1oc(-c2cccs2)nn1CC(O)c1ccc(F)cc1 (centres undefined),-3.645
14,CC(O)c1cccc(N2CCC3(CC2)Nc2ccccc2NC3=O)n1 (centres undefined),0.04909
15,COCCC(=O)N1CCC(c2ncncc2-c2ccnc(N)c2)C1 (centres undefined),107.7
16,CNC(=O)CC1CC2(CCNCC2)c2cc(F)ccc21 (centres undefined),95.41
17,COCCCC(=O)NS(=O)(=O)c1ccc2c(c1)OCCCO2,-8.462
18,CC(=O)NCCNC(=O)N(C)Cc1ccc2c(c1)OCCO2,1.28
19,COCc1nc2cc(NCc3ccc(CO)o3)ccc2o1,-0.637
20,O=C(NCc1cc2ccccc2s1)c1cc(CN2CCCC(O)C2)on1 (centres undefined),4.701
21,Cc1nc(C)n(CC2CCCN(CCC(=O)Nc3cc(C)on3)C2)n1 (centres undefined),101.8
22,O=C(CCc1n[nH]c2c1CCCC2)N1C[C@@H]2CC[C@H](C1)N(CC1CC1)C2,3.665
23,O=C(CNC(=O)c1ccoc1)NC(c1ccc(F)cc1)C(F)(F)F (centres undefined),0.03163
24,CCN(CC)c1ncnc2c1CCN(c1ccc(C)nn1)CC2,109.1
25,CCC(C)NS(=O)(=O)Cc1cccc(NC(=O)c2ccc[nH]2)c1 (centres undefined),-2.911

row,SMILES,Percent Effect [%]
1,O=C(NCCCN1CCN(c2ncccn2)CC1)NCC1CCOC1 (centres undefined),1.135
2,CCC(=O)N1CCc2[nH]cnc2C12CCN(C(=O)c1snnc1C)CC2,7.824
3,CC(NC(=O)C1CCCC1)c1nncn1C(C)C (centres undefined),0
4,Cn1cc(Br)c(=O)c(NS(=O)(=O)c2cc(F)ccc2Cl)c1,-8.345
5,CCS(=O)(=O)N1C[C@@H]2CN(Cc3cnn(C)c3)CCO[C@@H]2C1.O=C(O)C(F)(F)F,4.441
6,O=C(CN1CCOCC1CC(=O)c1ccco1)NCc1ccccn1 (centres undefined),-22.29
7,CN1C(=O)CC(c2ccccc2)C12CCN(c1ncc(F)cn1)CC2 (centres undefined),11.07
8,CCn1c(CN(C)C)nnc1C1CCN(Cc2ccccn2)CC1,2.831
9,Cc1ccc(CN(C)C(=O)NCC(C)(C)NS(C)(=O)=O)s1,4.932
10,Fc1cccc(-c2nnn3c2COC(CNc2ncccn2)C3)c1 (centres undefined),-1.841
11,CCOc1cc(-c2cc(=O)n3c(n2)CCCCC3)ccc1O,95.98
12,COCCNC(=O)N1CCOCC1c1c(C)nn(C)c1C (centres undefined),-9.833
13,CNc1nc(C(=O)N2CCC3(CCCN(CCOC)C3=O)C2)cs1 (centres undefined),-30.8
14,Cc1nc(C)n(CC2CN(CCC(=O)N3CCCCC3)CCO2)n1 (centres undefined),110.4
15,COc1ccccc1N1CCN(C(=O)CCCS(N)(=O)=O)C(C)C1 (centres undefined),-9.849
16,CCCC(=O)NC(C(=O)OC)c1cc(F)ccc1F (centres undefined),95.91
17,OCCOc1ccc(NCc2cccc3cn[nH]c23)cn1,11.64
18,COC(=O)CC1CCCCN1CC(=O)Nc1ccc(F)cc1Cl (centres undefined),107.7
19,CCN(c1ccc(C(=O)N2CCC(C)CC2)cc1)S(=O)(=O)CC,137.9
20,CC(C)c1nccn1-c1cncc(C2CCCN2Cc2cccnc2)n1 (centres undefined),151.3
21,COC1CN(C(=O)NCC(N)=O)CCC(=O)N(C)c2ccccc21 (centres undefined),111.8
22,Cc1ccnc(NCCSc2nccn2C)n1,-1.785
23,CC(=O)N1CCCc2cc(NC(=O)NCCc3cnn(C)c3)ccc21,-10.98
24,Cc1nc(CN2CCCC2c2ccsc2)nc2ccccc12 (centres undefined),1.892
25,Cc1ccc(CN2CCC[C@]3(C(=O)O)CN(c4ncccn4)C[C@@H]3C2)o1.O=C(O)C(F)(F)F,-9.127

row,SMILES,Percent Effect [%]
1,O=C1CCNc2ncc(-c3cccc(Cl)c3)cc2CN1C1CC1,104.4
2,COc1ccc2c(c1)nc1n2[C@@H](CN(C2CCC2)C2CCC2)COC1,-7.437
3,CCc1nc(C2CCCN(c3ncc(Br)cn3)C2)no1 (centres undefined),-4.032
4,Cn1cccc(NC(=O)COc2ccc(Cl)cc2)c1=O,-8.548
5,Cc1cc(Cl)c2c(c1)C1(NC(=O)c3cccnc3N1)C(=O)N2 (centres undefined),-1.916
6,Cc1ccc(CNc2ccc(C(=O)N3CCNC(=O)C3)cn2)cc1,3.114
7,CN(Cc1cccc(C#N)c1)S(=O)(=O)N1CCOCC1,12.93
8,CC(=O)c1cc(CC(=O)NCc2ccsc2)cs1,-1.009
9,CN(CCc1ccccn1)C(=O)c1cnn(-c2ccccc2F)c1N,110.9
10,O=C(O)C(F)(F)F.O=C(c1ccccn1)N1CCc2ncc(Cn3cccn3)n2CC1,108.7
11,O=C(c1cccs1)N1CC[C@@H]2[C@H]1CCC(=O)N2c1ccccc1,4.251
12,CC(CNC(=O)c1ccon1)Oc1cccc(Br)c1 (centres undefined),-16.92
13,Cc1cc(C)c(Cn2cncn2)cc1CN1CC[C@H](CO)[C@@H](O)C1,2.193
14,CS(=O)(=O)N1CCOC2(CCN(c3ncccn3)CC2)c2ccccc21,-2.489
15,O=C1COc2c(cccc2C(=O)N2CCCC2Cn2cccn2)N1 (centres undefined),-10.2
16,OC1(CNCCSCc2ccccc2)CCCNC1 (centres undefined),3.749
17,CC(C)(Oc1ccc(C(N)=O)cc1)C(=O)N(CCC#N)C1CC1,118.6
18,CN1CCCCC12Cc1ccccc1CN(C(=O)c1ccccc1)C2 (centres undefined),117.9
19,COC(=O)CNC(=O)CCCn1cnc2ccccc2c1=O,126.5
20,Cc1cccc(-c2ccc(C(=O)NCC(C)(C)C(N)=O)c(=O)[nH]2)c1,6.298
21,CCc1cnc(CN(C(C)=O)C2CCN(CCN3CCCCC3)C2)o1 (centres undefined),112.7
22,Cc1ccc(CN2CCc3[nH]nc(C(=O)N(C)C)c3C2)s1.O=C(O)C(F)(F)F.O=C(O)C(F)(F)F,-17.1
23,COc1cc(F)c(C(=O)NCc2ccon2)c(F)c1,-19.7
24,COCC1CCN(CCCc2cccc(OC)c2)CC1,-10.46
25,COCCN1C[C@H]2CN(C(=O)NCc3ccccc3)CCN2C1=O,8.785

row,SMILES,Percent Effect [%]
1,CC(C(=O)N(C)Cc1noc(C2CCC2)n1)N1CCc2ccccc2C1 (centres undefined),96.98
2,Cc1nccn1-c1cccc(C2CCCN(C(=O)c3cc[nH]n3)C2)n1 (centres undefined),5.97
3,CN(C)C(C(=O)NCC1(C)COC1)c1cccc(F)c1 (centres undefined),3.319
4,CCC[C@]12CN3C[C@](CCC)(CN(C1)C3c1[nH]c(=O)[nH]c(=O)c1C)C2=O (some centres undefined),113.9
5,O=C(NCCC1=CCCCC1)C1CCCN(c2ccc3nncn3n2)C1 (centres undefined),4.301
6,O=C(NCc1ccccn1)[C@]12COC[C@H]1CN(Cc1ccccc1F)C2.O=C(O)C(F)(F)F.O=C(O)C(F)(F)F,103.6
7,CCn1c(CC2CCN(C(=O)c3cc(C(C)C)n[nH]3)CC2)n[nH]c1=O,-9.861
8,Cc1nc(C)c(C(=O)Nc2cccc(CN3CCC(CO)CC3)c2)o1,118.5
9,CCCS(=O)(=O)NC(=O)c1ccc(-n2nc(C)cc2C)cc1,-12.15
10,Cc1ccc2[nH]c(=O)c(CN(C)Cc3cc(C4CC4)[nH]n3)cc2c1,-5.439
11,CC(C)CCCNC(=O)Nc1ccc(C(N)=O)c(Cl)c1,114.9
12,CCn1nc(C)c2nc(C(C)C)nc(NCCCO)c21,5.791
13,CCC(C)NC(=O)CCn1ccc(C)n1 (centres undefined),122.6
14,O=C(NC(c1ccc(Cl)cc1)C(F)(F)F)c1nc(=O)[nH][nH]1 (centres undefined),-8.616
15,O=C(O)c1ccc(N2CCC(Cc3ccccc3)CC2)nn1,3.318
16,CC(C)c1nn(C)c(N(C)C)c1CNCCC(=O)NC1CCCCC1,102.1
17,CCN1CCOCC12CCN(c1nccs1)CC2.O=C(O)C(F)(F)F,-65.58
18,COCCN(C)C[C@@H]1CN(C(=O)c2ccoc2)C[C@@H]1CO,-5.57
19,Cc1nc(C)c(CCNC(=O)NC2CC(=O)N(C(C)(C)C)C2)s1 (centres undefined),-0.9476
20,CC(=O)N1CCC(c2cnc(NC3CCOCC3)cn2)CC1,89.11
21,Cc1ccc(-c2nc(CN3CCn4c(nnc4C4CC4)C3)no2)cc1,-10.52
22,O=c1cc(CN(CCO)C2CC2)nc2ccc(Cl)cn12,-6.925
23,CN(C)C(=O)c1nc(CN2CC(c3ccccc3)CC2=O)no1 (centres undefined),7.307
24,O[C@@]1(CN2CCN(Cc3ccncc3)CC2)CCCN2CCCC[C@@H]21,17.3
